As a reminder, the AC50 is the concentration giving half of the maximal activity seen.

Active and inactive are the calls of the source. How the source made its calls: active means hit-call score of the fitted dose curve at least 0.9, where 1 is the maximum; inactive means score below 0.9.

The source of these data is PubChem BioAssay (EPA / NIEHS).

Read-out in assay [1]: Matrix Metallopeptidase 9 (MMP9), MMP9 (gene 4318)
The assay is described as follows: BSK_KF3CT_MMP9: BioMAP Diversity Plus: KF3CT Assay for Matrix Metallopeptidase 9 (MMP9) Biomarker Activity (AID 2283074).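 On AC50: MMP9 protein level quantified by ELISA in the co-culture.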 The note with it: primary human keratinocytes with fibroblasts; actives raise or lower the signal. Summed up: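 Keratinocyte plus foreskin fibroblast human primary skin co-culture was dosed with chemical and MMP-9 was quantified by ELISA 24 h later. Bidirectional curve fitting used DMSO as negative control and activity baseline.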

Read-out in assay [2]: urokinase plasminogen activator (uPA), PLAU (gene 5328)
The assay is described as follows: BSK_KF3CT_uPA: BioMAP Diversity Plus: KF3CT Assay for urokinase plasminogen activator (uPA) Biomarker Activity (AID 2283075). The note with it: primary human keratinocytes with fibroblasts; actives raise or lower the signal. Summed up:
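Human keratinocyte plus foreskin fibroblast primary co-culture exposed to chemical for 24 h. uPA levels were quantified by ELISA, and activity was fitted bidirectionally against a DMSO negative-control baseline.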

Read-out in assay [3]: E-selectin (Homo sapiens) (UniProt P16581)
The assay is described as follows: BSK_LPS_Eselectin: BioMAP Diversity Plus: LPS Assay for Eselectin Biomarker Activity (AID 2283077). The conditions noted are these: primary human HUVEC with PBMC; actives raise or lower the signal. The procedure, abridged: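 Dose chemical onto LPS-driven HUVEC/PBMC co-culture; after 24 h, run ELISA for E-selectin; fit up- and down-going responses relative to DMSO control.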

Read-out in assay [4]: Interleukin-8 (IL8), CXCL8 (gene 3576)
The assay is described as follows: BSK_LPS_IL8: BioMAP Diversity Plus: LPS Assay for Interleukin-8 (IL8) Biomarker Activity (AID 2283078). The note with it: primary human HUVEC with PBMC; actives raise or lower the signal. The procedure, abridged: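 In this LPS system, chemical-treated human umbilical vein endothelium/PBMC co-cultures were harvested at 24 h for IL-8 ELISA.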

Assay [5] in a line: BSK_LPS_SRB: Viability Assessment in the BioMAP Diversity Plus: LPS Assay (AID 2283079).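 Further: total protein by sulforhodamine B absorbance as a cytotoxicity measure; measured one day after compound addition; fitted in both directions against DMSO so loss or gain of signal counts.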 The note with it: primary human HUVEC with PBMC. The procedure, abridged:
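Cytotoxicity endpoint in human endothelial–PBMC co-culture: 24 h exposure, then SRB (0.1%) staining, 560 nm read.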

Read-out in assay [6]: Interleukin-1 alpha (IL1a), IL1A (gene 3552)
Briefly: BSK_LPS_IL1a: BioMAP Diversity Plus: LPS Assay for Interleukin-1 alpha (IL1a) Biomarker Activity (AID 2283080). The note with it: primary human HUVEC with PBMC; actives raise or lower the signal. Summed up:
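Primary human HUVEC and PBMC co-culture stimulated with LPS is dosed and harvested at 24 h. Both increases and decreases in ELISA-measured IL-1a are scored relative to DMSO.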

Read-out in assay [7]: Monocyte Chemoattractant Protein-1 (MCP1), CCL2 (gene 6347)
The assay is described as follows: BSK_LPS_MCP1: BioMAP Diversity Plus: LPS Assay for Monocyte Chemoattractant Protein-1 (MCP1) Biomarker Activity (AID 2283081).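 On AC50: secreted MCP-1 protein quantified by ELISA in culture supernatant.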 The note with it: primary human HUVEC with PBMC; actives raise or lower the signal. Summed up: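 Values derive from bidirectional fitting against DMSO of ELISA-measured MCP-1 in a human primary endothelial and mononuclear cell co-culture, 24 h after chemical addition under LPS activation.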

Assay [8] in a line: BSK_LPS_PGE2: BioMAP Diversity Plus: LPS Assay for Prostaglandin E2 (PGE2) Biomarker Activity (AID 2283082).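 On AC50: secreted prostaglandin E2 measured by ELISA in LPS-stimulated co-culture.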 The conditions noted are these: primary human HUVEC with PBMC; actives raise or lower the signal. The procedure, abridged:
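LPS-activated HUVEC/PBMC co-culture; cmpd dosed, 24 h; PGE2 by ELISA; bidirectional fit vs DMSO; SRB (0.1%, TCA-fixed, 560 nm) in parallel plates for overt cytotox.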

Read-out in assay [9]: Macrophage colony-stimulating factor (MCSF), CSF1 (gene 1435)
The assay is described as follows: BSK_LPS_MCSF: BioMAP Diversity Plus: LPS Assay for Macrophage colony-stimulating factor (MCSF) Biomarker Activity (AID 2283083). The note with it: primary human HUVEC with PBMC; actives raise or lower the signal. The procedure, abridged: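 Bidirectional fit versus DMSO of ELISA-measured M-CSF in co-cultured human umbilical vein endothelial cells and PBMC, sampled 24 h after dosing.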

Read-out in assay [10]: Tissue Factor, F3 (gene 2152)
Briefly: BSK_LPS_TissueFactor: BioMAP Diversity Plus: LPS Assay for Tissue Factor Biomarker Activity (AID 2283084). The conditions noted are these: primary human HUVEC with PBMC; actives raise or lower the signal. The procedure, abridged:
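Read-out: CD142 ELISA, 24 h. System: LPS-driven human endothelial/PBMC co-culture. Analysis: up- or down-signal fitted against DMSO.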

Read-out in assay [11]: Tumor necrosis factor (Homo sapiens) (UniProt P01375)
Briefly: BSK_LPS_TNFa: BioMAP Diversity Plus: LPS Assay for Tumour Necrosis Factor alpha (TNFa) Biomarker Activity (AID 2283085). The conditions noted are these: primary human HUVEC with PBMC; actives raise or lower the signal. Summed up:
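Read-out is ELISA of TNFa in primary human endothelial cell–PBMC co-cultures at 24 h after compound. Activity in either direction was fitted against DMSO.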

Read-out in assay [12]: Vascular cell adhesion molecule 1 (VCAM1), VCAM1 (gene 7412)
The assay is described as follows: BSK_LPS_VCAM1: BioMAP Diversity Plus: LPS Assay for Vascular cell adhesion molecule 1 (VCAM1) Biomarker Activity (AID 2283086). The note with it: primary human HUVEC with PBMC; actives raise or lower the signal. The procedure, abridged: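 HUVEC + PBMC co-culture, LPS system; compound 24 h; VCAM-1 by ELISA; bidirectional fit vs DMSO control; parallel SRB (0.1%, TCA-fixed, 560 nm) for cytotoxicity.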

Read-out in another assay: CD38, CD38 (gene 952)
The assay is described as follows: BSK_SAg_CD38: BioMAP Diversity Plus: SAg Assay for CD38 Biomarker Activity (AID 2283087). The conditions noted are these: primary human HUVEC with PBMC; actives raise or lower the signal. The procedure, abridged: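 Human HUVEC plus PBMC co-culture stimulated with superantigen; CD38 measured by ELISA 24 h after chemical dosing. Fluorescence read-out, bidirectional fit against DMSO; cytotoxicity tracked in parallel by SRB and Alamar Blue.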

Read-out in assay [13]: CD40, CD40 (gene 958)
Briefly: BSK_SAg_CD40: BioMAP Diversity Plus: SAg Assay for CD40 Biomarker Activity (AID 2283088). The conditions noted are these: primary human HUVEC with PBMC; actives raise or lower the signal. The procedure, abridged:
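Endpoint derived by fitting increases or decreases versus DMSO controls. CD40 is detected by fluorescence ELISA in a human vascular co-culture of endothelium and PBMC at 24 h.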

Read-out in the next assay: CD69, CD69 (gene 969)
The assay is described as follows: BSK_SAg_CD69: BioMAP Diversity Plus: SAg Assay for CD69 Biomarker Activity (AID 2283089).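 On AC50: cell surface CD69 protein quantified by ELISA with fluorescence detection.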 The conditions noted are these: primary human HUVEC with PBMC; actives raise or lower the signal. Summed up: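 Endothelial/PBMC co-culture; chemical added; 24 h incubation; CD69 ELISA with fluorescence detection; bidirectional fit vs DMSO.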

Read-out in assay [14]: Monocyte Chemoattractant Protein-1 (MCP1), CCL2 (gene 6347)
Briefly: BSK_SAg_MCP1: BioMAP Diversity Plus: SAg Assay for Monocyte Chemoattractant Protein-1 (MCP1) Biomarker Activity (AID 2283090). The conditions noted are these: primary human HUVEC with PBMC; actives raise or lower the signal. Summed up:
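MCP-1 levels in the endothelial–PBMC SAg co-culture were quantified by ELISA at 24 h post-dosing; both increases and decreases versus DMSO scored. Cytotoxicity monitored by SRB total protein in parallel cultures.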

Read-out in assay [15]: E-selectin (Homo sapiens) (UniProt P16581)
Briefly: BSK_SAg_Eselectin: BioMAP Diversity Plus: SAg Assay for Eselectin Biomarker Activity (AID 2283091). The note with it: primary human HUVEC with PBMC; actives raise or lower the signal. Summed up:
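Endpoint values derive from bidirectional fitting relative to DMSO, using ELISA-measured E-selectin in a human vascular co-culture (umbilical vein endothelium plus PBMC) sampled 24 h after dosing.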

Read-out in assay [16]: Monokine induced gamma interferon (MIG), CXCL9 (gene 4283)
Briefly: BSK_SAg_MIG: BioMAP Diversity Plus: SAg Assay for Monokine induced gamma interferon (MIG) Biomarker Activity (AID 2283092). The note with it: primary human HUVEC with PBMC; actives raise or lower the signal. The procedure, abridged:
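Measures CXCL9 protein by ELISA in a human vascular primary-cell co-culture (umbilical vein endothelium with PBMC) 24 h after chemical addition. Activity is scored up or down from the DMSO control.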

Read-out in assay [17]: CD40, CD40 (gene 958)
Briefly: BSK_LPS_CD40: BioMAP Diversity Plus: LPS Assay for CD40 Biomarker Activity (AID 2283076). The note with it: primary human HUVEC with PBMC; actives raise or lower the signal. Summed up: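 Using a multiplexed primary human co-culture (umbilical vein endothelium plus PBMC), CD40 was read by ELISA 24 h after dosing, with cytotoxicity tracked by sulforhodamine B staining of parallel cultures and activity fitted bidirectionally versus DMSO.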

Sequence of Tumor necrosis factor (Homo sapiens) (P01375 whole entry, looked up): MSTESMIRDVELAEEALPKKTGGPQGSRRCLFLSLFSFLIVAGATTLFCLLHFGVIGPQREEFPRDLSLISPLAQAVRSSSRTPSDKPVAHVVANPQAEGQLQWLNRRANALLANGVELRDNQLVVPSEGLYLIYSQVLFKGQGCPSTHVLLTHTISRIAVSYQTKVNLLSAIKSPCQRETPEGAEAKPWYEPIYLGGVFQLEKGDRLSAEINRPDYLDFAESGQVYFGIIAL
Sequence of E-selectin (Homo sapiens) (P16581 whole entry, looked up): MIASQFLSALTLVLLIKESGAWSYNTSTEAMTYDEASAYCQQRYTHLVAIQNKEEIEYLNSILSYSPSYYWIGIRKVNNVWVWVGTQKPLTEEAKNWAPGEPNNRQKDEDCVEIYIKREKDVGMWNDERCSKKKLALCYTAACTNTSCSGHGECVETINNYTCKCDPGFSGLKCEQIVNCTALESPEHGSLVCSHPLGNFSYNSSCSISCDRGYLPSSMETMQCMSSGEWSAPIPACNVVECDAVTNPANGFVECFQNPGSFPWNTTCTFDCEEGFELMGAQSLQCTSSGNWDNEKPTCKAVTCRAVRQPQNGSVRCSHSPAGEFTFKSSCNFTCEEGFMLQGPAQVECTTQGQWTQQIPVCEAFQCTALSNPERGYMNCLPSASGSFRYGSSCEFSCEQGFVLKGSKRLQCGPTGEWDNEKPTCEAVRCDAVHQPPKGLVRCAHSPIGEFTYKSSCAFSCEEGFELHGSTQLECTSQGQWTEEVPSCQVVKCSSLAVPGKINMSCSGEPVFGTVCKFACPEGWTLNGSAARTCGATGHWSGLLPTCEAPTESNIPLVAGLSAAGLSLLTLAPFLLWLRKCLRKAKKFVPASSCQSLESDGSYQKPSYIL

As for `CC1(C)NC(=O)N(c2ccc([N+](=O)[O-])c(C(F)(F)F)c2)C1=O`, the result in assay [1], in assay [2], in assay [3], in [4], in assay [5] and in assay [6] was inactive. The result in assay [7], in assay [8], in assay [9], in assay [10], in assay [11] and in assay [12] was inactive. Besides, the outcome with CD38, CD38 (gene 952) was “inactive”; in the assay with CD40, CD40 (gene 958) [13] it was “inactive”; with CD69, CD69 (gene 969), “inactive”; in assay [14] it was “inactive”; in [15] it was “inactive”; in assay [16] it was “inactive”.

As to `COc1cc(C(=O)NC2CCN(C)CC2)ccc1Nc1ncc2c(n1)N(C1CCCC1)CC(F)(F)C(=O)N2C`, the AC50 is 18.6 µM (active) in assay [1]; 27.1 µM (active) in assay [2]; 10.1 µM (active) in the assay with CD40, CD40 (gene 958) [17]; 22.6 µM (active) in assay [3]; 18.6 µM (active) in [4]; 8.37 µM (active) in assay [5]. The half-maximal activity concentration (AC50) in assay [6] is 6.03 µM (active); in [7], 11.7 µM (active); in assay [8], 5.48 µM (active); in assay [9], 14 µM (active); in assay [10] it was 12.1 µM (active); in [11] it was 15.1 µM (active). For the same compound, the concentration at half-maximal activity (AC50) in assay [12] is 11.2 µM (active); in the assay with CD38, CD38 (gene 952), 11.6 µM (active); with CD40, CD40 (gene 958) [13] it was 16.6 µM (active); with CD69, CD69 (gene 969), 10.8 µM (active); in [14] it was 13.9 µM (active); in assay [15] it was 11.4 µM (active). Besides, in assay [16], the AC50 is 14.4 µM (active).

For `C[C@]12CC[C@@H]3c4ccc(O)cc4CC[C@H]3[C@@H]1CCC2=O`, the outcome in assay [1] is “inactive”; in assay [2], “inactive”; with CD40, CD40 (gene 958) [17], “inactive”; in [4], “inactive”; in assay [5], “inactive”; in assay [6] it was “inactive”. The result in assay [7], in [8], in assay [9], in assay [10], in assay [11] and in [12] was inactive. Further, the outcome with CD38, CD38 (gene 952) was “inactive”; with CD40, CD40 (gene 958) [13] it was “inactive”; with CD69, CD69 (gene 969), “inactive”; in assay [14], “inactive”; in assay [15], “inactive”. Besides, in assay [3], the half-maximal activity concentration (AC50) was 0.122 µM (active).

`O=c1c(-c2ccc(O)cc2)coc2cc(O)cc(O)c12`: the concentration at half-maximal activity (AC50) is 20 µM (active) in assay [1]; 14.3 µM (active) in the assay with CD40, CD40 (gene 958) [17]; 31.7 µM (active) in assay [3]; 20 µM (active) in assay [4]; 12 µM (active) in assay [5]; 16 µM (active) in [6]. In addition, the half-maximal activity concentration (AC50) in [7] was 17.9 µM (active); in assay [8], 10 µM (active); in [9], 14.8 µM (active); in assay [10], 13.2 µM (active); in assay [11], 15.8 µM (active); in assay [12], 13.9 µM (active). Also, the half-maximal activity concentration (AC50) is 25.1 µM (active) with CD38, CD38 (gene 952); 25.6 µM (active) in the assay with CD40, CD40 (gene 958) [13]; 20 µM (active) with CD69, CD69 (gene 969); 18.7 µM (active) in [14]; 24.9 µM (active) in assay [15]; 29.7 µM (active) in assay [16]. Moreover, the result in assay [2] was inactive.
